Data: PubChem BioAssay AID463 (The Scripps Research Institute Molecular Screening Center, 2006)
Among all 56,000 compounds or so, about 710 (1.3%) were called active. The entries come from a sample that favours actives as a whole. A number with no mark means an inactive call.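 How the source made its calls: active means inhibition above the mean inhibition of all tested compounds plus 3 SD (cut at about 28% in these data); inactive means the rest.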

test: Jurkat cell viability reduction – Jurkat E6.1, 60K MLSMR library, cytotoxicity control, primary screen (AID 463); conditions: Jurkat E6.1 viability, ATP luminescence, 48 h; at 4 µM; hits give high values

For `CCc1nnc(NC(=O)C2CCCN2S(=O)(=O)c2ccccc2)s1` (centres undefined), which inhibition is on record?
Its inhibition is 2.3%.

Which inhibition does the source give for `Cn1c(=O)[nH]c(=O)c2c1nc(CN1CCN(c3ccccc3F)CC1)n2CCc1ccccc1` here?
Its inhibition is 0%.

Which inhibition does the source give for `O=C(CSc1nnc(-c2cccs2)n1-c1ccccc1)NCc1ccco1` here?
The inhibition was -1.7%.

With `CCN1CCCC1CNc1ncnc2c1[nH]c1ccc(F)cc12` (centres undefined) as the compound, how does the inhibition read?
The inhibition was 3.2%.

For `O=C(CSc1nnc(-c2ccco2)n1-c1ccccc1)NCCc1ccccc1`, which inhibition is on record?
Its inhibition is 0.2%.

Which inhibition does the source give for `Cc1ccc(S(=O)(=O)C2(S(=O)(=O)c3ccc(C)cc3)CCCC2)cc1` here?
The inhibition was 84% (active).

For `CCOc1ccccc1C(=O)NCCCn1ccnc1`, which inhibition is on record?
The inhibition was 9.7%.

With `COc1ccc(N2C(=O)CN=C2Nc2cccc(C)c2C)cc1OC` as the compound, how does the inhibition read?
The inhibition was -3%.

For `CN(C)c1nc(N)nc(CSc2nnnn2-c2cccc3ccccc23)n1`, which inhibition is on record?
Its inhibition is 66.2% (active).

For `CC1CCCN(Cc2nc3c(c(=O)n(C)c(=O)n3C)n2Cc2cccc3ccccc23)C1` (centres undefined), which inhibition is on record?
The inhibition was -3.6%.

With `CC(C)CNC(=O)c1cc(-c2ccc(Br)cc2)on1` as the compound, how does the inhibition read?
The inhibition was 1.8%.

Which inhibition does the source give for `Cc1cc(C)nc(NC(=O)C(C)N2C(=O)c3ccccc3C2=O)n1` (centres undefined) here?
Its inhibition is -2.7%.

For `Cc1nnc(SCc2ccc(C(=O)c3ccc(Cl)cc3)o2)n1-c1ccccc1`, which inhibition is on record?
The inhibition was 2.9%.

With `COc1ccccc1-n1c(CNC(=O)c2ccccc2)nnc1SCC(=O)Nc1nnc(C)s1` as the compound, how does the inhibition read?
Its inhibition is -6.1%.

For `O=C(c1cccc(S(=O)(=O)N2CCOCC2)c1)N1CCOCC1`, which inhibition is on record?
The inhibition was 0%.

Which inhibition does the source give for `COc1ccc(-n2nnnc2SCC(=O)c2ccc(OC)c(OC)c2)cc1` here?
Its inhibition is 7.1%.

Which inhibition does the source give for `COc1ccc(Cn2nnc3c(=O)[nH]c(C4CCN(C(=O)c5ccccc5Cl)CC4)nc32)cc1` here?
Its inhibition is -2.8%.

Which inhibition does the source give for `CC(=O)Nc1cccc(Oc2cc(C#N)c(C#N)cc2N2CCOCC2)c1` here?
Its inhibition is 1.2%.

For `CCOC(=O)CCc1c(C)c2ccc(OCc3nn[nH]n3)c(C)c2oc1=O`, which inhibition is on record?
Its inhibition is -2.2%.

Which inhibition does the source give for `Cc1cccc(-n2c(O)c(C=Nc3ccccc3N)c(=O)[nH]c2=O)c1` here?
Its inhibition is 46.2% (active).

With `COc1cccc(N2CCN(C(=O)C3CCCN(S(=O)(=O)c4cnc[nH]4)C3)CC2)c1` (centres undefined) as the compound, how does the inhibition read?
The inhibition was 0.4%.

With `CCC(=O)Nc1ccc(C(=O)Nc2ccc3c(c2)C(=O)N(CC2CCCO2)C3=O)cc1` (centres undefined) as the compound, how does the inhibition read?
Its inhibition is -3.3%.

With `CNC(=O)CSc1nnnn1-c1ccc(C)cc1C` as the compound, how does the inhibition read?
The inhibition was -4.9%.

For `C=CCn1c(=N)n(CC(O)COc2ccc(OC)cc2)c2ccccc21` (centres undefined), which inhibition is on record?
The inhibition was -0.5%.

For `CCc1cc(=O)oc2cc(OCC(=O)N3CCCc4ccccc43)ccc12`, which inhibition is on record?
Its inhibition is -8.4%.

With `NC(=O)c1ccsc1NC(=O)c1ccco1` as the compound, how does the inhibition read?
The inhibition was -2.4%.

With `O=C(O)CCSc1nnc(-c2ccccc2)n1-c1ccccc1` as the compound, how does the inhibition read?
Its inhibition is -2.8%.

With `COc1ccccc1CNC(=O)C1CCN(S(C)(=O)=O)CC1` as the compound, how does the inhibition read?
Its inhibition is -5.6%.

For `CCOc1cc(C(=O)N2CCc3cc(OC)c(OC)cc3C2)ccc1OC(F)F`, which inhibition is on record?
The inhibition was 98.3% (active).

With `COc1ccc(CCNS(=O)(=O)c2ccc(C(=O)NCc3ccco3)cc2)cc1OC` as the compound, how does the inhibition read?
Its inhibition is 0.2%.

Which inhibition does the source give for `COc1ccccc1NC(=O)CN1CCN(S(=O)(=O)c2ccc(Br)cc2)CC1` here?
Its inhibition is -0.3%.

Which inhibition does the source give for `CCOC(=O)c1[nH]c2c(c1C)C(=O)CC(c1ccc(N(C)C)cc1)C2` (centres undefined) here?
The inhibition was 1%.

With `O=C(CSc1nc2c(cnn2-c2ccc(F)cc2)c(=O)[nH]1)N1CCCCCC1` as the compound, how does the inhibition read?
The inhibition was 2.5%.

With `Cc1ccc(S(=O)(=O)Nc2ccc3ncccc3c2)cc1` as the compound, how does the inhibition read?
The inhibition was 69.4% (active).

Which inhibition does the source give for `COc1ccc(CCNC(=O)CCCCn2c(=O)[nH]c3ccccc3c2=O)cc1OC` here?
Its inhibition is -5.9%.

Which inhibition does the source give for `Cc1nnc(N(Cc2ccco2)C(=O)c2ccno2)s1` here?
The inhibition was -0.7%.

For `CC(=O)Oc1ccc(C)cc1N1C(=O)c2ccc(C(=O)O)cc2C1=O`, which inhibition is on record?
The inhibition was -10.1%.

For `Cc1nc(CNS(=O)(=O)c2cccnc2)cs1`, which inhibition is on record?
The inhibition was 2.3%.

With `COc1ccccc1-n1nnnc1S(=O)(=O)Cc1ccc(Cl)cc1` as the compound, how does the inhibition read?
Its inhibition is 53.4% (active).

With `CC(C)NS(=O)(=O)c1ccc(NC(=O)c2cccnc2)cc1` as the compound, how does the inhibition read?
Its inhibition is 0.7%.

Which inhibition does the source give for `Cn1c(=O)cc(SCC(=O)N2CCCC2)c2cc(Cl)ccc21` here?
Its inhibition is 3.9%.

With `CCOc1ccc(Cn2nnc(C(=O)NCc3ccccc3)c2N)cc1` as the compound, how does the inhibition read?
Its inhibition is 2.3%.

For `CCOc1cc(-c2noc(CCC(=O)N3CCOCC3)n2)ccc1OC`, which inhibition is on record?
Its inhibition is -6.2%.

With `CCOC(=O)CNC(=O)CSc1nnnn1-c1cc(C)ccc1C` as the compound, how does the inhibition read?
The inhibition was -1.2%.

Which inhibition does the source give for `CCOC(=O)Cc1csc(NC(=O)CN(C)S(=O)(=O)c2ccc3c(c2)CCC(=O)N3)n1` here?
The inhibition was -0.9%.

With `COc1ccc(C)c(Cn2c(-c3nonc3N)nc3ccccc32)c1` as the compound, how does the inhibition read?
The inhibition was 75.3% (active).

For `Cc1cccc(NC(=O)COc2ccccc2C)n1`, which inhibition is on record?
Its inhibition is 8.1%.

Which inhibition does the source give for `CC(C)OCCCNc1ncnc2c1[nH]c1ccc(F)cc12` here?
The inhibition was 87.6% (active).

With `CCN(c1ccccc1)S(=O)(=O)c1ccc(N)cc1` as the compound, how does the inhibition read?
The inhibition was -3.3%.
